Screening results: PubChem BioAssay, National Center for Advancing Translational Sciences (NCATS)
D1 antagonist: human D1 dopamine receptor antagonism; activity change, negative = inhibition, % at 10 µM; P21728; HEK293 TREx D1 cells, calcium flux, dopamine EC80; active compounds read low; AID 504652; hit rate 3.2% among 360,000; in the data active = activity change below about -30%; note: % is set by controls: 0 for no effect and ±100 for the full control effect
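After overnight tetracycline induction at 30 C, force-coupled D1 HEK293 cells took up a no-wash calcium dye at room temperature. Compounds were added and monitored 180 s, and the response to EC80 dopamine was then recorded.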
TRHR PAM: allosterically enhances the human TRH receptor; P34981; enhancement, % at 2 µM; AID 493056; hit rate 0.66% among 360,000; TRHR cells, fluo-8 calcium fluorescence, EC20 TRH enhancement; in the data active = enhancement above about 30%; note: 0% is about no effect
Target sequence (P34981 whole entry, looked up): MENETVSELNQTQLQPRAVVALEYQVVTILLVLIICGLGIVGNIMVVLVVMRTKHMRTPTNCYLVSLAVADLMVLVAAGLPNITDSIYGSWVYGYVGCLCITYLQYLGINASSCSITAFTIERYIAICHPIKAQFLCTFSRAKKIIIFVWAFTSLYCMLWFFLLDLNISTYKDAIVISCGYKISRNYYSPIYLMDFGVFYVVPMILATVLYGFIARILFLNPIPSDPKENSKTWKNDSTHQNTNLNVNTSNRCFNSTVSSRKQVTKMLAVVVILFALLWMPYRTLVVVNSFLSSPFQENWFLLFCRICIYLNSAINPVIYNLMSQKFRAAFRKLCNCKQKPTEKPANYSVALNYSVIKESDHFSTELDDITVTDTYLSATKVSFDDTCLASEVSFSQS
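TRHR-expressing cells loaded with fluo-8 calcium dye were read kinetically (ex 480/em 530) during compound addition, then stimulated with an EC20 of TRH (10 nM final). Enhancement of the Gq-mediated intracellular calcium response was scored.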
TRHR agonist: TRH receptor (human) agonism | P34981 | TRHR cells, calcium flux fluo-8, FDSS agonist mode | activation, % at 2 µM | hit rate 0.18% among 360,000 | AID 493084; note: 0% is about no effect
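Steps: seed TRHR cells overnight; add fluo-8 no-wash Ca dye, RT 30 min–1.5 h; record 10 s baseline; pin-transfer compounds; monitor fluorescence 1 cycle/s for the agonist window. Calcium increases flag candidate agonists.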
D1 agonist: human D1 receptor agonism | HEK293 T-REx D1 cells, calcium flux, agonist mode | AID 504660 | activation, % at 2 µM | hit rate 1% among 360,000; note: 0% is about no effect
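Agonism was scored from calcium flux recorded over 180 s (1 read/s) after pintool compound addition, following a 10-cycle baseline. Cells were inducible force-coupled HEK293 TREx D1, plated overnight at 30 C and loaded with no-wash calcium dye.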
D1 PAM: enhances dopamine response at the human D1 receptor; P21728; HEK293 TREx D1 cells, calcium flux, dopamine EC20 potentiation; potentiation, % at 10 µM; hit rate 0.036% among 360,000; AID 504651; in the data active = potentiation above about 30%; note: 0% is about no effect
Numbers without * were called inactive; . = no result shown; ! = repeats disagree. Compounds with a hit are over-represented: about 4.7% of the library has one in this group of screens. Cut-off read from the data, not from the text of the source, unless noted: active = activation above about 30%; inactive = the rest.

SMILES	D1 antagonist	TRHR PAM	TRHR agonist	D1 agonist	D1 PAM
CN(C)c1ccnc(Oc2ccc(Cl)cc2)c1C#N	8	5	0	21	-10
CCOCCCNC(=O)CCc1nnc2ccc(N3CCCCC3)nn12	-31*	-3	0	1	5
COc1ccc2c(c1)c(=O)c(S(=O)(=O)c1ccc(C)cc1)cn2Cc1ccccc1C	16	-10	1	5	6
Cn1c(/C=C/c2ccc(Cl)cc2Cl)c([N+](=O)[O-])c(=O)n(C)c1=O	8	-1	-1	4	-4
c1ccc(CCNCCCOc2cccc3ccccc23)cc1	15	7	2	50*	-5
O=C(NCCc1ccc(Cl)cc1)c1nc(-c2cccc(F)c2)n2c1CCCCC2	21	-1	0	17	2
O=C(O)CC1(CC(=O)Nc2ccc3ccccc3n2)CCCCC1	2	32*	0	1	-3
CN(C)/C=C(/C(=O)c1ccc(Cl)cc1)n1cncn1	-33*	-1	0	3	-3
CS(=O)(=O)c1ncc(Cl)c(C(=O)Nc2ccc3ccccc3c2)n1	-33*	-7	0	3	-10
Fc1cccc(CCN2CCN=C2Nc2ccccc2)c1	-18	-2	9	20	-5
CCC(CC)C(=O)Nc1nnc(S(=O)(=O)N2CCCC2)s1	8	0	-1	1	-1
N#Cc1c(N)nc2c3c(sc(=N)c2c1N)NC(=O)CC3c1ccccc1 (centres undefined)	-35*	-4	-1	-1	-3
COc1ccc(S(=O)(=O)c2nnn(-c3ccc(C)c(Cl)c3)c2C)cc1	-21	-2	3	31*	-4
O=C(CNC(=O)c1ccc(Cl)cc1)NCc1ccccn1	-2	5	0	0	-8
CN(C)CCCN1c2ccccc2CCc2ccc(Cl)cc21	-96*	3	4	36*	-3
CC(C)C[C@H](NC(=O)CCCn1nnc2ccccc2c1=O)C(=O)O	-18	-2	0	1	-6
Cc1ccc2oc(C(=O)Nc3sc4c(c3C(=O)NCc3ccccc3)CCCC4)cc(=O)c2c1	4	-1	0	-1	0
COc1cc(C(CCN2CCN(c3ccccc3)CC2)c2c(OC)cc(OC)c3c(C)cc(=O)oc23)cc(OC)c1OC (centres undefined)	-81*	0	0	0	-13
O=C(NCc1ccccc1F)C(=O)NCC(c1ccco1)S(=O)(=O)c1cccs1 (centres undefined)	.	0	0	-1	0
COc1ccc(NC(=O)CSc2nc3ccccc3nc2N2CCOCC2)cc1	-9	-5	0	3	1
COc1ccc2c(Cl)c(C(=O)N/N=C3\CCCC(=O)C3)sc2c1	-18	4	-1	44*	-3
CSc1ccccc1NC(=O)c1cccs1	-65*	8	-1	2	-8
CC1CN(C(=O)CCN2C(=O)c3ccccc3C2=O)CC(C)O1 (centres undefined)	-32*	4	1	2	-9
O=C(CSc1nnc(CNc2ccccc2)o1)N1CCN(C(=O)c2ccco2)CC1	-38*	-1	0	0	-4
CCc1ccc(C2CC(=O)c3c([nH]c(C(=O)OC4CCC(C)CC4)c3C)C2)cc1 (centres undefined)	2	-2	1	3	-3
SMILES	D1 antagonist	TRHR PAM	TRHR agonist	D1 agonist	D1 PAM
COc1ccc(C2=NO[C@@H]3C(=O)N(C4CCCCC4)C(=O)[C@H]23)cc1OC	-35*	-2	2	26	-7
Cc1ccc(NC(=O)C2CC(=O)N/C(=N/N=C/c3ccco3)S2)cc1C (centres undefined)	-83*	1	0	3	-4
CC(C)(C)NS(=O)(=O)c1ccc(OCC(=O)Nc2ccc3c(c2)OCCO3)cc1	-30*	-1	0	4	-7
Nc1nonc1C(=O)NCCNCc1ccccc1	-47*	-4	0	4	2
CCC(C(=O)Nc1ccccc1OC)n1c(C(=O)OC)cc2sc(Cl)cc21 (centres undefined)	17	-3	1	3	3
O=C(NCc1ccccc1CN1CCCC1)c1cccc(S(=O)(=O)N2CCCC2)c1	-13	7	0	3	-2
Cc1cc2c(s1)c1cnn(Cc3ccccc3Br)c(=O)c1n2C	5	-2	-2	2	-6
COc1ccc(C2CC(=O)N3CN(c4ccc(C)c(Cl)c4)CSC3=C2C#N)cc1 (centres undefined)	-3	31*	0	3	-5
O=C(c1cccc(Cl)c1)N(Cc1ccco1)Cc1ccccc1Cl	-4	-8	1	7	-1
Cc1ccc(/C=N/NC(=O)Cn2cnc3ccccc32)o1	-11	1	0	2	5
C/C(=N\NC(=S)NCc1ccccc1)c1ccc(C#N)cc1	-33*	-1	1	0	-1
Cn1cccc1/C=N/n1c(-c2ccc(Cl)cc2Cl)n[nH]c1=S	3	2	3	44*	-2
O=C(CSc1nnnn1-c1cccc(F)c1)Nc1nc2ccccc2s1	-4	-3	1	1	-6
Cc1cccc(NC(=O)CN(C)S(=O)(=O)c2ccc3c(c2)CCC(=O)N3)c1C	-5	-1	0	-1	-5
CCN(c1ccc(OC)cc1)S(=O)(=O)c1nnc(NC(=O)c2ccccc2Cl)s1	-42*!	4	0	2	-7
O=C(NCc1ccccc1F)c1sc2ncccc2c1-n1cccc1	-8	-5	0	6	-1
CCOc1ccc(Nc2nc(N)c([N+](=O)[O-])c(N3CCOCC3)n2)cc1	-1	38*	1	1	-6
CCCNC(=O)c1ccc2c(=O)c(O)c(-c3ccc(C)cc3)[nH]c2c1	-93*	-6	4	6	-9
CSc1ccc2c(c1)C(N1CCN(C)CC1)Cc1ccccc1S2 (centres undefined)	-87*	-3	3	24	-2
O=C(CSc1ccccc1F)OCC(=O)N1CCN(C(=O)c2ccco2)CC1	-5	4	0	0	3
Cc1cc(C(=O)NCc2ccccc2Cl)c2ccccc2n1	-63*	6	-1	7	-10
CCN(CCNC(=O)C1CCN(Cc2nc(-c3cccc(Cl)c3)oc2C)CC1)c1ccccc1	-44*	-6	0	47*	-5
COc1ccc2[nH]c(=O)c(CN(CCCN3CCOCC3)C(=O)NCc3ccccc3)cc2c1	-37*	-1	0	1	-1
Oc1ccc(Nc2nc(-c3ccc(O)cc3)cs2)cc1	-32*	3	-5	41*	-9
Cc1ccc(/C=C/C(=O)Nc2ccc(Oc3ccccc3)cc2)o1	-32*	-5	0	7	-5
